Data taken from the supplement of paper PMC6555819.

These sequences were tested on VDR:RXRa (NR concentration 270 nM, RXRa partner concentration 90 nM) (assay: PBM binding z-score (relative to random genomic background probes); higher = stronger binding; sequences stand for … in GC…GCGATTGACAGCGTAGAATGAAGG).
Protocol: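 Protein-binding microarray (Agilent 4x180K custom design, double-stranded 60-nt probes: 5' GC cap, 34-nt variable region, 24-nt constant primer region; full probe sequence given). Purified or IVT nuclear receptor:RXRα heterodimers (3:1 NR:RXRα, mostly 270:90 nM) or homodimers were incubated for 1 h in PBS with 2% milk and no ligand, then detected with Alexa488 antibodies. Fluorescence from o1-orientation probes (~5 replicates averaged) was converted to z-scores against 500 random hg19 background probes. Variable regions are seed direct-repeat (DR0–DR5) sites, all their single-nucleotide variants and half-site ablations.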
TGTGAAAGTTCAAAGGTAACGTAAGTATCCACAC gave a PBM binding z-score of 4.88. Work on AGTCAAAGTTCAGGACCAGGTAACGTAAAGCACG yielded a PBM binding z-score of 2.41. In the case of CCTTACGGGTCACGAGGGTATAGCACGACGAGCG, the PBM binding z-score was 5.04. In the case of AGACCAAGGTGATCGTGAGGTCGTTGATACTAAC, the PBM binding z-score was 3.12. AGTCAAAGTTCAGGACAAGGTAACGTAAAGCACG gave a PBM binding z-score of 2.55. TAGCCTAGGTCATTGGGCCAGTAAAGTACGCATC was tested, and the PBM binding z-score was 2.08. For CTCGAAAGGTCGGTTGACGTGAGTATACGGATAA, the PBM binding z-score was 1.02. For TCTTGTAGATCAATAGAGGTTAAGACAGTGCGCT, the PBM binding z-score was 1.7. CTCGAAAGGTCGGTTGAGGTGAGGATACGGATAA showed a PBM binding z-score of 2.29. CTACCAAGGTGAACAAGGTGGTTGATTACTATTC gave a PBM binding z-score of 1.84. GCTAGCAGGCTATTTGGGTCACTCAATGACGGGC gave a PBM binding z-score of 0.0221. With ATATGTAGGTTAGCTGGGGACATTCAGACTAGGC the PBM binding z-score was 2.39. In the case of ACAACGAGGGCAATGAGTTGATAGCACGGGTGGC, the PBM binding z-score was 5.13. CCTCGGAGGACAACAGGAGGTCAGAGCGGCCAGA showed a PBM binding z-score of 2.92. CCTACTGGGCCATCAGGTCAGTGATATCAACGTT gave a PBM binding z-score of 0.21. With CCTTACGGTTCACTCCAGGTTATAGCATCGGAGT the PBM binding z-score was 3.4. GATACAGGTTCAGCTAGAGGCCAGAGTATGGAAA showed a PBM binding z-score of 2.28. AACGAAAGGTCGTGAGGTGAGTATACAGAAAGGC gave a PBM binding z-score of 3.68. In the case of ATCGAAAGGTCGAGGTGACTATAGAGAAAGGGAA, the PBM binding z-score was 2.55. Sequence CCTGCTAGGTAAATGGTCAGCTAAAGCAGCTCGC has a PBM binding z-score of -0.541. With ATCTCTAGGTAAAGATAGTTCAGTGTATGCAAAT the PBM binding z-score was 0.93. With CTACCAAGGTGAACAAGGTAGTTGATTACTATTC the PBM binding z-score was 1.45. In the case of CGGCCAAGGTCAATGCTAGGTCAGTGAAAGCATT, the PBM binding z-score was 4.95. ATATGTAGGTTATCGGGCCATTCAGTTTGCGCAT gave a PBM binding z-score of 1.14. In the case of TCTTCTAGATCAAAGGTTAAGAAAGCCGAAGCCT, the PBM binding z-score was 1.58. For ACAGACAGGTGATGAAGGTAAGTCAGGCTATCAT, the PBM binding z-score was -0.133. With GCTGCTAGGTCAACTGATGGTCTGCTAAAGCTCG the PBM binding z-score was 1.29. ATCTCTAGGTAACCAAATTCAGTGAATGCCGAAC was tested, and the PBM binding z-score was 0.296. For ACTATTAGTTGACTTAGGGCCACCGATACGACGC, the PBM binding z-score was 0.067. AGACAAAGTTCATCTAGGTAACGTAAGATATGCT was tested, and the PBM binding z-score was 5.16. In the case of ATATGTAGGTTAGTTGGGGTCATTCAGACTAGGC, the PBM binding z-score was 6.27. ATCGAAAGGTCGTGAGGTGAGTAAACAGAAAGGC was tested, and the PBM binding z-score was 3.3. In the case of ATACCAAGGTGATCGTGAGGTAGTTGATACTAAC, the PBM binding z-score was -0.169. In the case of TCGATTAGGTTAGGGGCATTCAGAATGGCGTCGA, the PBM binding z-score was 0.781. CCTTCCGGGTCACGAGGTTATAGCACGACGAGCG was tested, and the PBM binding z-score was 5.39. In the case of ACAGACAGGTGATGAAGGTACCTCAGGCTATCAT, the PBM binding z-score was -0.291. With CTCGGAAGGTCGTGCTCAGGTGAGTATACCAAAC the PBM binding z-score was 1.58. In the case of CGTCCATGGTCAAAGGTCAGTGAAGAGATGACGG, the PBM binding z-score was 3.39. TAGCCTAGGTCATGGGCCATTATACCACGCGAAC gave a PBM binding z-score of 2.27. ATTGAAAGGTCGAAGGTGAGTATACCCACCCGAA showed a PBM binding z-score of 3.13.
